This passage reports Potency results from PubChem BioAssay (Tox21).

Several values for one entry are separate records, joined by “and”; a condition that tells them apart may be missing. Equal values may be shown once. Records with an inconclusive call do not appear. Entries that show only a call come without a potency. Activity calls are given as the source filed them. Calls follow the shape of the dose curve; as a rule, active = well fitted inhibition curve with a large enough effect in the repeat runs; inconclusive = weak or mixed curves; inactive = flat fitted curve, though single readings scatter.
Potency is read from the fitted curve at half-maximal effect.

This assay is described as follows: qHTS assay to identify small molecule HDAC inhibitors (AID 1259364). Also: nearly all actives have a fitted effect of over 45% in size. As to conditions: HCT-116 HDAC-Glo I/II luminescence, 2 h; series mostly up to 92.4 µM. In short, it runs like this:
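Endogenous HDAC class I/II activity was measured in wild-type HCT-116 cells by HDAC-Glo luminescence after 2 h compound treatment.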
Background: In qHTS, concentration-response curves come from the screen itself.
As to `O=C(OCC(COC(=O)c1ccccc1)(COC(=O)c1ccccc1)COC(=O)c1ccccc1)c1ccccc1`, the Potency entry is “inactive”.
As for `Cc1cc(N)c(S(=O)(=O)O)cc1Cl`, the Potency entry is “inactive”.
In the case of `CCN(CC)CCNC(=O)c1c(C)[nH]c(/C=C2\C(=O)Nc3ccc(F)cc32)c1C` it was “inactive”; in that of `CC(C)(C)c1ccc(C(=O)CCCN2CCC(OC(c3ccccc3)c3ccccc3)CC2)cc1`, “inactive”; in that of `O=c1cc(-c2ccc(O)cc2)oc2cc(O)cc(O)c12`, 8.75 µM (active) and 17.2 µM (active).
For `CO[Si](CCCNc1ccccc1)(OC)OC` the value was “inactive”; for `C=C(C)C(=O)OCC(O)COc1ccc(C(C)(C)c2ccc(OCC(O)COC(=O)C(=C)C)cc2)cc1` (stereo unspecified), “inactive”; for `CCCCCCCCCCCC[N+](C)(C)CCCCCCCCCCCC`, “inactive”.
For `CCCCCCCC(=O)[O-].CCCCCCCC(=O)[O-].[Zn+2]` the value was “inactive”.
With `C/C=C(\C)C(=O)OCc1ccccc1`, the Potency entry was “inactive”.
For `CCN(C(=O)c1cc(C)cc(OC[C@H](C)Nc2ccncc2)c1)C(C)C`, the Potency entry was “inactive”.
`O=C(O)c1c(Cl)cccc1Cl`: the Potency result was “inactive”.
In the case of `CC(C)(C)c1ccc(C(=O)O)cc1` it was “inactive”; in that of `Cc1cccc(N(C)C(=S)Oc2ccc3c(c2)C2CCC3C2)c1` (stereo unspecified), “inactive”; in that of `CCN(C(=O)N(CC)c1ccccc1)c1ccccc1`, “inactive”.
In the case of `O=C(Nc1cccc(Cl)c1)OCC#CCCl` it was “inactive”; in that of `CN(C)[C@@H]1C(=O)C(C(N)=O)=C(O)[C@@]2(O)C(=O)C3=C(O)c4c(O)cccc4C[C@H]3C[C@@H]12`, “inactive”.
In the case of `Oc1cccc2cc3cccc(O)c3c(O)c12` it was “inactive”; in that of `Oc1ccc2cc(SSc3ccc4cc(O)ccc4c3)ccc2c1`, “inactive”.
Turning to `CCCCCOC(=O)CCCC`, the Potency entry is “inactive”.
For `C1CCCC1` the value was “inactive”; for `CCCC/C=C/CCCCO`, “inactive”.
In the case of `CCCCCCCC/C=C\CCCCCCCCOCCO` it was “inactive”.
For `Nc1c(Cl)cc(Cl)cc1Cl` the value was “inactive”; for `C/C=C1/C(=O)C[C@H]2[C@@H]3CCC4=CC(=O)CC[C@]4(C)[C@H]3CC[C@]12C`, “inactive”; for `Nc1ccc2cc(S(=O)(=O)O)cc(O)c2c1N=Nc1ccccc1C(F)(F)F`, “inactive”.
As to `COc1cccc(N)c1`, the Potency entry was “inactive”.
With `OCCCCCCCCCCCCBr`, the Potency result is “inactive”.
For the compound `[Cl][Au]([Cl])[Cl]`, the Potency result is “inactive”.
For `COc1cc(-c2ccc(N=C=O)c(OC)c2)ccc1N=C=O` the value was “inactive”.
In the case of `C[n+]1ccn(Cc2ccccc2)c1`, the Potency entry was “inactive”.
For the compound `CSc1cnc(C)cn1`, the Potency entry was “inactive”.
In the case of `Clc1ccccc1C(c1ccccc1)(c1ccccc1)n1ccnc1` it was “inactive”; in that of `CC(C)CCCCCCCCCCCCCCC(=O)O`, “inactive”; in that of `CCC(Cl)C(Cl)C(Cl)CC(Cl)C(Cl)C(C)Cl` (stereo unspecified), “inactive”.
In the case of `O=C1c2ccccc2Cc2ccccc21`, the Potency was 6.16 µM (active).
